Laboratory results reported in the supplement of paper PMC6555819.

Assays:
Assay in all cases: PBM binding z-score (relative to random genomic background probes); higher = stronger binding; sequences stand for … in GC…GCGATTGACAGCGTAGAATGAAGG
[1] = system: PPARg:RXRa DBDmut IVT, anti-RXR (DBD mutation: RXRa K156A/R161A, NR concentration 270 nM, RXRa partner concentration 90 nM)
Procedure, shortened: (§1)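 Each nuclear receptor dimer, without ligand, was incubated for 1 h on custom Agilent 4×180K protein-binding microarrays. Binding was detected with antibodies against each partner (one per run), and scanned fluorescence was regression-normalized. The binding z-scores are referenced to random human genomic background probes.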

[2] = system: PPARg:RXRa IVT, anti-PPARg (NR concentration 270 nM, RXRa partner concentration 90 nM)
Procedure, shortened: as §1

[3] = system: PPARg DBDmut:RXRa IVT, anti-PPARg (DBD mutation: PPARg1 K132A/R137A, NR concentration 270 nM, RXRa partner concentration 90 nM)
Procedure, shortened: as §1

[4] = system: PPARg DBDmut IVT, anti-PPARg (DBD mutation: PPARg1 K132A/R137A, NR concentration 270 nM)
Procedure, shortened: as §1

[5] = system: PPARg homodimer (NR concentration 180 nM)
Procedure, shortened: as §1

[6] = system: PXR:RXRa (NR concentration 270 nM, RXRa partner concentration 90 nM)
Procedure, shortened: as §1

[7] = system: PXR homodimer (NR concentration 270 nM)
Procedure, shortened: as §1

[8] = system: RARa:RXR (NR concentration 270 nM, RXRa partner concentration 90 nM)
Procedure, shortened: as §1

[9] = system: RARa homodimer (NR concentration 270 nM)
Procedure, shortened: as §1

[10] = system: RARb:RXRa (NR concentration 270 nM, RXRa partner concentration 90 nM)
Procedure, shortened: as §1

[11] = system: RARb homodimer (NR concentration 270 nM)
Procedure, shortened: as §1

[12] = system: RARg:RXRa (NR concentration 270 nM, RXRa partner concentration 90 nM)
Procedure, shortened: as §1

[13] = system: RARg homodimer (NR concentration 270 nM)
Procedure, shortened: as §1

[14] = system: RXRa DBDmut IVT, anti-RXR (DBD mutation: RXRa K156A/R161A, NR concentration 90 nM)
Procedure, shortened: as §1

[15] = system: RXRa homodimer (NR concentration 180 nM)
Procedure, shortened: as §1

[16] = system: THRa:RXRa (NR concentration 90 nM, RXRa partner concentration 90 nM)
Procedure, shortened: as §1

[17] = system: THRa homodimer (NR concentration 90 nM)
Procedure, shortened: as §1

[18] = system: VDR homodimer (NR concentration 270 nM)
Procedure, shortened: as §1

Row | Sequence | PBM binding z-score [1] | PBM binding z-score [2] | PBM binding z-score [3] | PBM binding z-score [4] | PBM binding z-score [5] | PBM binding z-score [6] | PBM binding z-score [7] | PBM binding z-score [8] | PBM binding z-score [9] | PBM binding z-score [10] | PBM binding z-score [11] | PBM binding z-score [12] | PBM binding z-score [13] | PBM binding z-score [14] | PBM binding z-score [15] | PBM binding z-score [16] | PBM binding z-score [17] | PBM binding z-score [18]
1 | TCTGCTCGGTCAGTTGGTCAGCTAACGAGCTGCC | 0.685 | 0.74 | -0.215 | 0.0745 | -0.826 | -0.447 | -1.11 | -0.352 | -1.55 | 1.73 | 1.35 | 0.987 | 1.71 | -0.175 | -0.299 | -0.381 | -0.999 | -0.918
2 | CGAACTAGGTCATTGACAGAACAGTGAATAGTAA | 7.82 | 8.32 | 1.7 | 2.64 | 1.37 | 1.39 | -0.216 | 1.99 | 0.356 | 3.56 | 2.34 | 3.64 | 4.15 | 2.74 | 2.46 | 2.47 | 0.922 | 1.15
3 | TTACCAAGGTGAGGTGAGGTCGTTGATCCAACTC | 1.36 | 2.9 | -0.05 | -0.0548 | 0.645 | 4.64 | 0.773 | 2.2 | -0.25 | 1.93 | 2.09 | 1.42 | 1.41 | 0.267 | 1.86 | 4.41 | 2.84 | 2.28
4 | CTCGAAAGGACGGTTGAGGTGAGTATACGGATAA | -0.361 | -0.0316 | 0.142 | 0.0698 | -0.218 | 0.0192 | 0.134 | 0.512 | -0.448 | 0.634 | 0.363 | 0.406 | 0.541 | -0.024 | 0.139 | 2.93 | 0.887 | 0.0364
5 | CGAACTAGGTCAAGGACAGTGGATCTCCGCACGC | 8.19 | 7.79 | 1.43 | 0.272 | 0.876 | 0.906 | -0.161 | 1.62 | 0.0729 | 3.84 | 3.1 | 3.74 | 4.5 | 1.34 | 2.41 | 3.05 | 2 | 0.315
6 | AGATCGAGGGCAATGAGTTGATAGCACGGGTGGC | 2.97 | 2.42 | 0.184 | -0.0429 | 0.453 | 1.53 | 3.29 | 0.437 | 0.369 | 2.12 | 1.18 | 0.862 | 1.38 | 1.73 | 0.854 | 0.856 | 0.0154 | 2.44
7 | CCTGTTAGGTCAATGGTCAGCTAAAGCAGCTCGC | 3.49 | 3.13 | -0.195 | -0.0792 | 2.54 | 1.43 | 0.214 | 2.39 | 1.21 | 4.14 | 3.5 | 4.07 | 4.93 | 2.35 | 2.63 | 3.16 | 2.18 | 0.926
8 | ATATGTAGGTTGAGGGTCATTCAGGTTGGTTCGC | 4 | 4.86 | 1.94 | 0.913 | 3.16 | 4.49 | 2.53 | 3.89 | 1.57 | 2.57 | 3.23 | 2.89 | 2.15 | 1.95 | 3.62 | 2.92 | 1.68 | 3.74
9 | TGAATGAGGTTATAGATCAGGGAACGTGGCGTCG | 1.18 | 1.89 | 1.37 | 0.361 | 1.11 | 0.894 | 0.211 | 1.58 | 0.661 | 1.34 | 0.339 | 1.36 | 1.02 | 0.491 | 2 | 2.05 | 0.416 | 0.618
10 | TCATAAAGGTAAAAGGTGAAAGTCGGTGTGGTAA | 3.49 | 3.5 | 0.634 | 0.86 | 2.26 | 2.56 | 0.65 | 4 | 1.25 | 2.54 | 2.25 | 2.87 | 1.28 | 1.94 | 4.16 | 2.34 | 0.408 | 0.435
11 | CCTACTGGGCCAAAAAGGTCATCGATGCCGATAA | 3.54 | 4.4 | -0.683 | 0.00778 | 3.39 | 4.69 | 1.58 | 5.26 | 2.06 | 4.53 | 4.84 | 5.18 | 4.77 | 0.518 | 5.25 | 3.28 | 0.651 | 1.99
12 | AGTCAAAGTTCGGGACGAGGTAACGTAAAGCACG | -0.421 | 0.748 | 0.226 | -0.0246 | 0.441 | 0.716 | 0.0422 | 0.869 | -0.0634 | 1.86 | 0.989 | 2.06 | 1.49 | 0.847 | 1.07 | 2.89 | 1.13 | 0.532
13 | ATATGTAGGCTACATCCGGGTCATTCAGGCTATG | 5.71 | 5.66 | 1.96 | 1.11 | 0.66 | 2.34 | 1.04 | 2.51 | 0.115 | 1.27 | 2.14 | 1.7 | 1.22 | 0.518 | 1.95 | 2.91 | 2.14 | 2.15
14 | ACTATTAGTTGACTTAGGGCAACTGATACGACGC | -0.0413 | 0.813 | 1.58 | 1.31 | 0.722 | 0.176 | 0.201 | 0.431 | 0.297 | 1.01 | 0.726 | 0.872 | 1.07 | 0.417 | 0.497 | 1.31 | 0.235 | 0.0906
15 | CCTGCTAGGTCAATGGTCTGCTAAAGCAGCTCGC | 4.23 | 3.5 | -0.516 | -0.86 | 1.16 | 0.731 | -0.482 | 1.36 | -0.721 | 3.78 | 2.64 | 3.31 | 3.96 | 1.75 | 1.63 | 2.31 | 0.724 | -0.14
